Laboratory results published in PubChem BioAssay (NCATS).
Records with an inconclusive call do not appear. The source made the active and inactive calls. Calls come from the whole dose curve; as a rule, active = well fitted inhibition curve with a large enough effect; inconclusive = small, poorly fitted or top-dose-only effect; inactive = flat fitted curve, though single readings scatter.

Experiment: qHTS to identify inhibitors of the type 1 interferon - major histocompatibility complex class I in skeletal muscle: primary screen against the NCATS Pharmaceutical Collection (AID 1347407);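 note: luminescence of HiBiT knocked into endogenous HLA-B as interferon-induced MHC class I level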
Settings: human skeletal muscle cells, IFN-b-induced MHC-I HiBiT luminescence, 24 h; series mostly up to 45.9 µM; activity change, negative = inhibition: at the top concentration
How it was run: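 A qHTS format is used: 8-point, 1:5 compound series with 46 uM top final concentration, applied alongside 4 ng/ml IFN-beta to HLA-B*08:01-HiBiT knock-in myoblasts. Luminescence is measured after 24 h treatment.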
% is set by controls: 0 for no effect and ±100 for the full control effect; potency is the fitted concentration of half-maximal effect.

Row | SMILES | activity change, negative = inhibition | Potency
1 | Nc1ccn([C@@H]2O[C@H](CO)[C@@H](O)C2(F)F)c(=O)n1 | -18.3% (inactive) | –
2 | C[C@@H]1CN(CCCn2c3ccccc3c3ccccc32)C[C@H](C)N1 | -8.68% (inactive) | –
3 | CC(C)COC(=O)c1ccc(N)cc1 | -1.24% (inactive) | –
4 | Oc1c(I)cc(I)c2cccnc12 | 5.98% (inactive) | –
5 | CN1CCN(C(c2ccccc2)c2ccccc2)CC1 | 0.251% (inactive) | –
6 | CC/C(=C(/CC)c1ccc(O)cc1)c1ccc(O)cc1 | -4.61% (inactive) | –
7 | O=c1c(-c2ccccc2)c1-c1ccccc1 | -20.5% (inactive) | –
8 | COc1cc2c(cc1OC)[C@@H]1CC(=O)[C@@H](CC(C)C)CN1CC2 | -10.5% (inactive) | –
9 | O=C1OC2(c3ccc(O)cc3Oc3cc(O)ccc32)c2ccccc21 | -8.09% (inactive) | –
10 | COC(=O)[C@@H]1CC2=CC(=O)CC[C@]2(C)[C@@]23O[C@@H]2C[C@@]2(C)[C@@H](CC[C@@]24CCC(=O)O4)[C@H]13 | 18.7% (inactive) | –
11 | CN1[C@@H]2CC[C@H]1CC(OC(=O)c1c[nH]c3ccccc13)C2 (stereo partly drawn) | -1.83% (inactive) | –
12 | Clc1ccc2c(c1)CCc1cccnc1C2=C1CCNCC1 | -25.4% (inactive) | –
13 | COc1cccc2c1C(=O)c1c(O)c3c(c(O)c1C2=O)C[C@@](O)(C(=O)CO)C[C@@H]3O[C@H]1C[C@H](N)[C@H](O)[C@H](C)O1 | – | 23.6 µM (active)
14 | CC(=O)N(O)CCCCCNC(=O)CCC(=O)N(O)CCCCCNC(=O)CCC(=O)N(O)CCCCCN | -24.2% (inactive) | –
15 | CC1(C)O[C@@H]2C[C@H]3[C@@H]4C[C@H](F)C5=CC(=O)C=C[C@]5(C)[C@H]4[C@@H](O)C[C@]3(C)[C@]2(C(=O)CO)O1 | -16.7% (inactive) | –
16 | CCCCOc1cc(C(=O)NCCN(CC)CC)c2ccccc2n1 | -5.95% (inactive) | –
17 | COc1cc(C=C2CCC/C(=C\c3ccc(O)c(OC)c3)C2=O)ccc1O | – | 14.9 µM (active)
18 | COc1cccc2c1C(=O)c1c(O)c3c(c(O)c1C2=O)C[C@@](O)(C(C)=O)C[C@@H]3O[C@H]1C[C@H](N)[C@H](O)[C@H](C)O1 | – | 3.33 µM (active)
